The list is not random: actives were taken first. Their share in the collection is about 1.1%.
Mtb hypoxia inh = Mtb hypoxia fluorescent reporter inhibition | M. tuberculosis hypoxia-regulated fluorescent reporter, fluorescence | AID 1159583 | fluorescence inhibition, % (concentration not given with the values) | actives 0.1% (n = 300,000); in the data active = fluorescence inhibition mostly above about 23%, no sharp cut-off; inactive = mostly below about 17%
PriA SSB inh = inhibitors of Klebsiella pneumoniae PriA binding to SSB C-terminal tail. AlphaScreen SSBct-PriA binding, biotinylated peptide. actives 0.6% (n = 430,000). inhibition, % at 33 µM. AID 1272365; in the data active = inhibition mostly above about 37%, no sharp cut-off; inactive = mostly below about 20%
Sa RN4220 lethal = kills Staphylococcus aureus RN4220; inhibition, % (concentration not given with the values); AID 1259311; actives 0.33% (n = 330,000); S. aureus RN4220 growth, OD600, 16 h; in the data active = inhibition above about 85%
Sa ugtP lethal = compounds lethal to S. aureus RN4220 ugtP deletion mutant | growth inhibition, % (no concentration beside the values) | actives 0.54% (n = 330,000) | OD600 growth, 16 h; in the data active = growth inhibition above about 68%
Hits are given with their value; n = inactive; x = no result shown; ! = not active in a repeat.

SMILES | Mtb hypoxia inh | PriA SSB inh | Sa RN4220 lethal | Sa ugtP lethal
COc1ccccc1C(=O)NCc1cc(C)nc(N2CCCCC2)n1 | x | n | x | x
CC(=O)c1c(C)nn(CC(O)COc2ccc3ccccc3c2Cl)c1C (configuration not stated) | x | n | x | x
O=C1C(=C(c2ccccc2)c2ccccc2)Nc2ccccc21 | n | 42 | n | n
CN(C)c1ccc(NC2=C(Cl)C(=O)c3ccccc3C2=O)cc1 | n | 64 | n | n
CCN1CCN(Cc2ccc(NC(=O)c3cc(NC(=O)c4cc5cccc(OC)c5o4)cc(OC)c3)cc2C(F)(F)F)CC1 | n | 73 | n | n
COc1ccc(CCNC(=O)C2CN(S(C)(=O)=O)C2)cc1 | x | n | x | x
COC(=O)N=Nc1c(O)[nH]c2ccc(Br)cc12 | n | n | n | n
c1ccc(-c2nc3cc4ccccc4cc3[nH]2)nc1 | n | n | n | n
COc1ccc(Cl)cc1C(=O)NCC#CCOc1ccc2c(c1)OCO2 | x | n | x | x
COc1cnc(-c2ccccn2)[nH]c1=O | n | 144.0! | n | n
Cc1ccc(Cn2ccc(=O)c(Cc3c(Cl)cccc3Cl)c2C)cc1 | n | n | 100 | 101
CN(C)c1ccc(C=C2C=CC=C2)cc1 | n | 41 | n | n
O=C(Nc1nc(-c2ccccn2)cs1)c1cc(Cl)ccn1 | x | 99 | x | x
CCOc1ncccc1C(=O)Nc1cc2c(cc1Br)OCCO2 | 35.8 | n | n | n
COc1ccc(C[C@](C)(O)CNC(=O)C(=O)NCc2cccs2)cc1 | x | n | x | x
CC(C)Oc1ccc(C(=O)Nc2nc(-c3cc4ccccc4oc3=O)cs2)cc1 | x | n | x | x
C#CCN(C)Cc1ccc(O)c2ncccc12 | x | 110 | x | x
CCN1/C(=C\c2ccc3cc(C)ccc3[n+]2CC)Sc2cc(C)c(C)cc21 | x | x | 100 | 100
Cc1ccc(-c2noc(Cn3c(=O)n(CC4CCCO4)c(=O)c4ccccc43)n2)cc1 (configuration not stated) | x | n | x | x
Cc1ccc(N2CC(C(=O)NCCOc3cc(N4CCOCC4)ncn3)CC2=O)cc1C (configuration not stated) | x | n | x | x
COc1ccc(OC)c2c(C)cc(N3CCCN(C)CC3)nc12 | n | 44 | n | n
CCCN1CCCc2cc(CCNS(=O)(=O)c3ccc(C)c(C)c3)ccc21 | x | 61 | x | x
Cc1ccc(C(=O)COc2ccccc2N2C(=O)c3ccccc3C2=O)cc1 | n | n | n | n
CC(C)c1ccc(NC(=O)C2=Cc3ccccc3OC2)cc1 | x | n | x | x
O=C(Nc1nc(-c2ccccn2)cs1)c1ccc(N2CCOCC2)nc1 | x | 95 | x | x
SMILES | Mtb hypoxia inh | PriA SSB inh | Sa RN4220 lethal | Sa ugtP lethal
Cc1ccc(C(=O)O)c(=O)n1C | x | n | x | x
C=CCOC(=O)C1=C(C)NC(=O)NC1c1ccc(Cl)cc1 (configuration not stated) | n | 101.5 | n | n
OC(CNCc1ccccc1)Cn1ccc2ccccc21 (configuration not stated) | n | n | n | n
O=C(NCC#CCN1CCCC1)Nc1c(F)cccc1F | x | n | x | x
O=C(O)CCc1ccc(-c2ccccc2)n1-c1cccc(C(=O)O)c1 | n | n | n | n
O=C(Nc1nc(-c2ccccn2)cs1)c1cc(S(=O)(=O)N2CCOCC2)ccc1F | n | 83 | n | n
CCC(=O)OCCNc1cc(SCCC(=O)OC)c2nonc2c1[N+](=O)[O-] | n | n | n | n
COc1cccc2cc(C(=O)Nc3cc(C)nn3C)oc12 | x | n | x | x
Cc1cccc(NC(=O)N2CCN(c3ccc4nnc(C)n4n3)CC2)c1C | x | n | x | x
CN(C)CCCN(C(=O)c1cc2cc([N+](=O)[O-])ccc2s1)c1nc2cc3c(cc2s1)OCCO3 | x | 46! | x | x
CCNC(=S)NNC(=O)c1ccccn1 | n | 92 | n | n
CCCCCCCCCCCCCCCC[N+](C)(C)C | n | n | 100 | 100
O=c1c2ccccc2nc(SCc2cccc(F)c2)n1-c1cccc(S(=O)(=O)N2CCCC2)c1 | n | n | 96.6 | 93.7
CCCCOc1ccc(C(=O)N2CCC(c3nc4ccccc4[nH]3)CC2)cc1 | x | 91.0 | x | x
O=C(CSc1nccn1Cc1ccc(Cl)cc1)Nc1ccc2c(c1)OCCO2 | x | 42 | x | x
C(=C\c1nc(N2CCCC2)c2ccccc2n1)/c1ccccc1 | 45 | n | n | n
O=C(c1nc2ccccc2s1)N1C2C=CCC1CC2 (configuration not stated) | x | n | x | x
CN(C)CCCN(C(=O)c1cc2c(ccc3ccccc32)oc1=O)c1nc2cc3c(cc2s1)OCCO3 | x | 66 | x | x
Oc1[nH]c2ccccc2c1N=NC(=S)N1CCOCC1 | x | 59 | x | x
Cc1cc(C)n2nc(-c3ccccc3)c(C)c2n1 | x | n | x | x
NCCNc1nc(N)nc2nc[nH]c12 | x | n | x | x
Cc1nc(Nc2ccc(Cl)cc2Cl)sc1C(=O)Nc1ccccc1 | n | n | n | n
